Assay outcomes deposited in PubChem by National Center for Advancing Translational Sciences (NCATS).
ALOX12 inh: blocks human arachidonate 12S-lipoxygenase; P18054; Potency, µM (series often up to 108 µM), usual class: inhibitors; actives 1.1% (n = 580,000); purified 12hLO, xylenol orange hydroperoxide absorbance; AID 1671190
Target sequence (P18054 whole entry, looked up): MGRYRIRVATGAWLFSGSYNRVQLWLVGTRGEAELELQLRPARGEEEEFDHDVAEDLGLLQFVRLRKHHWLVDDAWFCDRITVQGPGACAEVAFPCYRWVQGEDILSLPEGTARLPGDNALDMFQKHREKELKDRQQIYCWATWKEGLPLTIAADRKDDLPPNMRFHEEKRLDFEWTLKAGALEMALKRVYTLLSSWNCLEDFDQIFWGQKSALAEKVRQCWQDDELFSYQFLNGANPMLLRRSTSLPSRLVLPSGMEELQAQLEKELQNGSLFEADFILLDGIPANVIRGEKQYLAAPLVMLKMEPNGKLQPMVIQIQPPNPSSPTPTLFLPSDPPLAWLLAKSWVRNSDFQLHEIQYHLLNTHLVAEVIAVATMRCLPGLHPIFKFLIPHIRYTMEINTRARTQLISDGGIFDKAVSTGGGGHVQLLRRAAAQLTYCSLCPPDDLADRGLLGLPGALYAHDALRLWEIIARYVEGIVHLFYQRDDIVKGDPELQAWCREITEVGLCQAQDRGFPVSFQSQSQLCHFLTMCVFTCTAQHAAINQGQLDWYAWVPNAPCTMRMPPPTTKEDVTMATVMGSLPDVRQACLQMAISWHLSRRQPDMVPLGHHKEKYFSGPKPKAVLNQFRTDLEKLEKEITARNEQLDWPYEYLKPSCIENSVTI
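Purified human 12hLO at 150 nM in 25 mM Hepes, 0.01% Triton X-100, pH 7.0, preincubated 15 min at room temperature with compound. Reaction started with 40 uM arachidonic acid, 30 min at room temperature. Hydroperoxide measured by Fe-xylenol orange, 573/405 nm absorbance ratio.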
SW480 rerep: inducers of DNA re-replication in SW480 colon cancer cells; SW480 DNA re-replication, Hoechst DNA content imaging, 48 h; Potency, µM (titrated, usually from 46.1 µM), actives largely listed as activators; actives 1.8% (n = 340,000); AID 624297; note: nearly all actives have a fitted effect of over 55% in size
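Quantitative HTS format with DMSO vehicle controls; 48 hr drug incubation at 37 C, then 40 min Hoechst staining and scanning imager measurement at 405 nm excitation.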
KB-3-1 cytotox: KB-3-1 parental cell cytotoxicity | AID 1347075 | actives 1.4% (n = 400,000) | Potency, µM (top dose mostly 46.1 µM), usual class: cytotoxic | KB-3-1 viability, CellTiter-Glo ATP luminescence, 72 h; note: nearly all actives have a fitted effect of over 60% in size
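KB-3-1 parental drug-naive adenocarcinoma cells in DMEM/10% FBS, incubated 72 h at 37 C with pin-transferred compounds across a concentration series. Viability by CellTiter-Glo luminescence; concentration-response curves fitted after normalization.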
PINK1 modulator: PINK1 expression modulation; PINK1 immunofluorescence, high-content cytometry, 24 h; Potency, µM (titrated, usually from 76.6 µM), hits mostly activators; AID 624263; actives 0.2% (n = 410,000); active = well fitted activation curve with a large enough effect; inconclusive = small, poorly fitted or top-dose-only effect; cell line not stated here; note: nearly all actives have a fitted effect of over 65% in size
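Stable cell line treated 24 h with compounds at 5 concentrations (CCCP controls), then fixed and immunostained for PINK1 plus nuclear and cell stains; PINK1 immunofluorescence quantified by laser-scanning microplate cytometry.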
KB-V1 MDR tox: kills drug-selected multidrug resistant KB-V1 cells; actives 3.4% (n = 400,000); AID 1347076; KB-V1 MDR cells viability, CellTiter-Glo, 72 h; Potency, µM (highest dose often 46.1 µM), most hits filed as cytotoxic; note: nearly all actives have a fitted effect of over 60% in size
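In this primary screen, KB-V1 cells overexpressing P-gp are incubated with library compounds (lowest to highest concentration) for 72 h at 37 degrees C before a luminescent ATP viability read.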
MCF10A rereplic: DNA re-replication induction in MCF 10a cells | MCF 10A DNA re-replication, Hoechst nuclear intensity, 48 h | Potency, µM (top dose mostly 46.1 µM), actives largely listed as activators | actives 2.9% (n = 350,000); note: nearly all actives have a fitted effect of over 50% in size
Hits are given with their value; - = inactive; ? = inconclusive; . = not tested or not shown; ! = a repeat was not active; [ ] = dose if it differs, or a comment. Hits are enriched below; roughly 5.8% of the tested compounds scored in any of these assays. Unless noted, calls come from the whole dose curve; as a rule, active = well fitted curve in the direction sought with a large enough effect; inconclusive = small, poorly fitted or top-dose-only effect, or another doubt; inactive = no such curve, though single readings can be large; an effect the other way counts as inactive or inconclusive.

SMILES	ALOX12 inh	SW480 rerep	KB-3-1 cytotox	PINK1 modulator	KB-V1 MDR tox	MCF10A rereplic
Cc1cccc(NC(=O)c2ccc(N(Cc3ccccc3)S(C)(=O)=O)cc2)c1	-	.	-	-	?	.
O=C(c1ccc2c(c1)N(Cc1ccccc1)C(=O)CS2)N1CCOCC1	-	-	-	-	14.6µM	-
Cc1cccc(NC(=O)c2ccccc2NC(=O)c2nc(-c3ccccc3)oc2C)c1	35.5µM	.	.	.	.	.
Cc1cc(=O)oc2c(C)c(OCC(=O)Nc3nc4ccccc4[nH]3)ccc12	-	.	.	.	.	.
[C-]#[N+][C@H](O[C@@H]1O[C@H](CO)[C@@H](O)[C@H](O)[C@H]1O)c1ccccc1	-	-	-	-	-	-
CC(C)NC(=O)CNC(=O)CCc1ncc(-c2ccc(F)cc2F)o1	-	.	.	.	.	.
COc1ccc(Br)cc1Cn1nnc(C(=O)Nc2cc(C)ccc2OC)c1N	-	.	.	.	.	.
COc1ccc(-c2ccc(-c3noc(-c4ccccc4OC)n3)c(OC)n2)cc1	-	?	-	-	-	?
COc1ccc(Cl)cc1S(=O)(=O)n1cnc2ccccc21	-	-	-	-	?	-
CN1CCN(C(=O)c2ccc(Cl)c(S(=O)(=O)N3CCCCC3)c2)CC1	-	-	-	-	15µM	-
O=C(Nc1ccccc1O)c1cc(S(=O)(=O)N2CCOCC2)ccc1Cl	.	-	?	-	?	-
CCCC(=O)OCC(=O)NCc1ccc(Cl)cc1	-	-	-	-	-	-
O=C(NC(=S)N1CCOCC1)c1cn(-c2ccccc2)nc1-c1ccccc1	?	-	-	-	5.8µM	-
CCOC(=O)c1sc2nc3c(cc2c1N)COC(C)(CC)C3 (configuration not stated)	?	?	-	.	-	18µM
CCN(CC)S(=O)(=O)c1cccc(NS(=O)(=O)c2cccs2)c1	-	.	.	.	.	.
COc1ccc(C)cc1-n1c(SCC(=O)Nc2ccc(C(N)=O)cc2)nc2ccccc2c1=O	-	.	.	.	.	.
CCNc1ccc(Br)cc(C(=O)/C=C/c2ccc(Cl)cc2Cl)c1=O	7.1µM	?	?	-	18µM	21µM
CC1CCc2nc(/C(C#N)=C/c3cccnc3)sc2C1 (configuration not stated)	-	?	-	-	?	21µM
Cc1c(C(=O)N2CCN(c3ccccc3)CC2)sc2ncnc(N3CCN(c4ccccn4)CC3)c12	-	-	-	-	?	-
Cc1ccc2nc(-c3ccccc3)c(Cc3ccsc3)n2c1	-	.	?	-	21µM	.
O=C(O)CSc1c2c(nc3cc(C(=O)Nc4cccc(C(F)(F)F)c4)ccc13)CCC2	45µM	-	-	-	-	-
N#Cc1nc(/C=C/c2cccs2)oc1NCCCn1ccnc1	-	.	.	.	.	.
O=C(CCN1CCN(c2ccccc2F)CC1)c1ccc(Br)cc1	.	?	-	-	-	?
O=C(Nc1ccc([C@@H](O)[C@H]2COCC(=O)N2Cc2ccccc2F)cc1)c1cccc(F)c1	-	.	.	.	.	.
N#CC1=C(N)OC2=C(CCc3ccccc32)C1c1ccccc1 (configuration not stated)	-	0.731µM	0.581µM	-	1.46µM	?
SMILES	ALOX12 inh	SW480 rerep	KB-3-1 cytotox	PINK1 modulator	KB-V1 MDR tox	MCF10A rereplic
CNC(=O)CCn1ncc2cc(OC3CCc4cccc(-c5cccnc5OC)c43)ccc21 (configuration not stated)	-	.	.	.	.	.
O=C(NC(NC(=O)c1ccccc1)c1ccc(Cl)cc1)c1ccccc1	-	.	.	.	.	.
COCCn1c(C)cc(C2=NNC(=Nc3ccccc3F)SC2)c1C	?	-	18.4µM	?	11.6µM	-
O=C(c1cn(C/C=C/c2ccccc2)nn1)N1CCCN(C2CCCCC2)CC1	-	.	.	.	.	.
Cc1ccc(C)c(CN2C(=O)c3ccccc3S(=O)c3ccc(C(=O)N4CCN(c5ccccn5)CC4)cc32)c1 (configuration not stated)	-	-	10µM	-	?	?
CCCCc1ccc(NC(=S)NCCc2ccc(Cl)cc2)cc1	32µM	.	.	.	.	.
CCCCCc1c(C)nc(Nc2nc(C)c3cc(OCC)ccc3n2)[nH]c1=O	-	.	.	.	.	.
O=C(NCc1ccccc1Cl)C1(S(=O)(=O)c2ccc(Cl)cc2)CC1	-	-	-	-	-	-
CCCCCC(O)(c1ccc(OCC)cc1)C(CN1CCOCC1)c1ccccc1 (configuration not stated)	-	25.9µM	?	?	?	?
O=C(Nc1nc2ccccc2s1)C1CCN(S(=O)(=O)c2cc([N+](=O)[O-])ccc2Cl)CC1	-	?	2.3µM	-	13µM	-
COc1ccc(CNC(=O)NC(c2ccccc2)c2ccncc2)cc1 (configuration not stated)	-	.	.	.	.	.
COc1ccc(CNC(=O)C2=C(c3ccccc3)c3cc(Cl)ccc3S(=O)(=O)N2C)cc1	-	.	.	.	.	.
Cc1cccc(-c2noc(CNC(=O)c3ccoc3C)n2)c1	-	-	-	-	-	21µM
C=CS(=O)(=O)N(Cc1ccccc1Br)[C@H](CO)CC(C)C	?	?	23.1µM!	-	?	-
Cc1ccc(C)c(SCC(=O)Nc2cccnc2Cl)c1	-	-	-	-	-	1.6µM
COc1cccc(CNc2cccc(C(F)(F)F)c2)c1O	?	-	20.6µM	-	-	-
CC(=O)Nc1cccc(-c2ccnc3c2CC(C)(C(=O)NCc2ccc(N(C)C)cc2)O3)c1 (configuration not stated)	-	.	10.3µM	-	?	.
Cc1ccc(-c2cc(NC(=O)CCl)n(-c3ccccc3)n2)cc1	?	?	?	-	?	?
O=C(NCc1ccc(OC(F)F)cc1)c1ccc(-n2cnnn2)cc1	-	.	.	.	.	.
COc1ccccc1NC(=S)N1CCN(Cc2ccccc2)CC1	-	-	?	-	15µM	-
COc1ccccc1NC(=O)CSc1nnnn1-c1ccccc1OC	-	-	-	-	-	0.65µM
CCC(C)NC(=O)C(NC(=O)c1ccc(OC)cc1)C1CCN(C(=O)c2cccc(OC)c2)CC1 (configuration not stated)	-	.	.	.	.	.
CCOc1cc(NC(=O)CCl)c(OCC)cc1NC(=O)CCl	-	3.3µM	21µM	-	?	6.5µM
c1coc(-c2cnc3ccccc3n2)c1	39.8µM	.	-	-	-	.
O=C/C=C/c1c(-c2ccccc2)cc2oc3ccccc3cc1-2	?	?	?	-	?	8.2µM
SMILES	ALOX12 inh	SW480 rerep	KB-3-1 cytotox	PINK1 modulator	KB-V1 MDR tox	MCF10A rereplic
COc1cc2oc(=O)c(CC(=O)N3CCCC3)c(C)c2cc1OC	-	.	.	.	.	.
Cn1c(CC(=O)Nc2ccc(Cl)c(Cl)c2)n[nH]c1=S	?	-	-	-	-	-
CCOC(=O)/C=c1\s/c(=C\c2ccccc2C)c(=O)n1CC(=O)NCc1ccc2c(c1)OCO2	-	?	-	?	3.3µM	?
CSc1nc(NCC(C)C)c2c3c(sc2n1)CN(C)CC3	-	-	-	-	18µM	-
CC(=NCCc1c(C)[nH]c2ccc(OC(F)(F)F)cc12)C1=C(O)CC(c2ccccc2)CC1=O (configuration not stated)	-	8.2µM	4.61µM	-	?	8.2µM
O=S(=O)(c1ccc(-c2ccon2)s1)N1CCOCC1	?	0.581µM	-	-	-	-
COc1ccc(C(=O)/C=C/c2ccc(OCc3ccccc3)cc2)cc1CSCC(=O)O	-	?	-	-	-	23µM
